High-throughput results deposited in PubChem BioAssay by National Center for Advancing Translational Sciences (NCATS).
Giardia FBPA inh: qHTS Assay for Inhibitors of Fructose-1,6-bisphosphate Aldolase from Giardia Lamblia; AID 2451, 2010; purified Giardia FBPA; A8B2U2; Potency, µM (series often up to 59.6 µM), actives largely listed as inhibitors; 290,000 tested, 0.71% active; further: nearly all actives have a fitted effect of over 55% in size
Target sequence (A8B2U2 whole entry, looked up): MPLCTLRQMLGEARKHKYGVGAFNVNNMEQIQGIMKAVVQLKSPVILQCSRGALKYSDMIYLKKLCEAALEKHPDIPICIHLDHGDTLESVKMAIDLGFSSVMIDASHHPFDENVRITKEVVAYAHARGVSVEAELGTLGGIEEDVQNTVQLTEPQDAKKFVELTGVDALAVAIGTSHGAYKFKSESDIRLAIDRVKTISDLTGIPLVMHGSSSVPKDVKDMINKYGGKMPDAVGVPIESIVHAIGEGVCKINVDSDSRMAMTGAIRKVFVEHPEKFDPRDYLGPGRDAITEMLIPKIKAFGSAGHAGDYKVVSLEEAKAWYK
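Giardia FBPA (40 nM reagent) was preincubated 10 min at RT with compound (up to 57.5 uM final), then substrate plus GAPDH/TPI/NAD/arsenate coupling system with diaphorase/resazurin was added; resorufin fluorescence (525/598 nm) was read after 20 min.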
AmpC inh detg: qHTS Inhibitors of AmpC Beta-Lactamase (assay with detergent) | P00811 | AmpC hydrolysis of nitrocefin, absorbance 480 nm, 0.01% Triton | Potency, µM (series often up to 114 µM), actives largely listed as inhibitors | 370,000 tested, 0.041% active; further: nearly all actives have a fitted effect of over 25% in size
Target sequence (P00811 whole entry, looked up): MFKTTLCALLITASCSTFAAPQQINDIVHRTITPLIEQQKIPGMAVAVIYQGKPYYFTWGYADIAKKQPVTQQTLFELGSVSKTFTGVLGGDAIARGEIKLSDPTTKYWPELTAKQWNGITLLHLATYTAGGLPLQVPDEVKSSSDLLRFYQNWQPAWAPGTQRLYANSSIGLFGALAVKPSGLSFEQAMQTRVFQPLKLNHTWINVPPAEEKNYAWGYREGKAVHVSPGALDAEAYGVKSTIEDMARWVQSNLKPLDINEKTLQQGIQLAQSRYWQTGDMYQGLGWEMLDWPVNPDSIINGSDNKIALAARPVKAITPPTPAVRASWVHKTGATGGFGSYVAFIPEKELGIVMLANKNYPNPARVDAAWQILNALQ
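AmpC (5.3 nM in the dispensed reagent) in 20 mM phosphate pH 7.0 with 0.01% (detergent screen) or 0.0001% Triton X-100 was preincubated with compounds for 15 min at room temperature. Nitrocefin was then added from an 800 uM solution, and hydrolysis was followed at 480 nm.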
SARS PLpro yeast: qHTS of Yeast-based Assay for SARS-CoV PLP | S. cerevisiae expressing SARS-CoV PLpro, growth rescue | Potency, µM (highest dose often 32.9 µM), most hits filed as activators | 330,000 tested, 0.19% active | AID 485353, 2010; calls by dose curve; further: nearly all actives have a fitted effect of over 55% in size
AmpC inh no detg: qHTS Inhibitors of AmpC Beta-Lactamase (assay without detergent); AmpC nitrocefin hydrolysis, absorbance 480 nm, 0.0001% Triton; Potency, µM (series often up to 57.1 µM), usual class: inhibitors; 330,000 tested, 0.52% active; AID 485341, 2010; further: nearly all actives have a fitted effect of over 20% in size
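20 mM phosphate pH 7.0 + 0.01% (detergent screen) or 0.0001% Triton X-100; 5.3 nM AmpC reagent; cpd preinc 15 min RT; nitrocefin (800 uM stock) to start; A480 q20 s × 4 min; Activity was normalised to no-enzyme and no-compound control wells.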
Numbers stand for hits; n = inactive; u = inconclusive; x = no result given; [ ] = another dose, or the depositor's remark. The list is not random: actives were taken first. Their share in the collection is about 1.1%. Unless noted, the call rests on the fitted dose curve; in most records, active means well fitted curve in the direction sought with a large enough effect; inconclusive means small, poorly fitted or top-dose-only effect, or another doubt; inactive means no such curve, though single readings can be large; an effect the other way counts as inactive or inconclusive.

SMILES	Giardia FBPA inh	AmpC inh detg	SARS PLpro yeast	AmpC inh no detg
COc1ccc(Br)cc1CNc1ccc2[nH]c(=O)[nH]c2c1	n	n	n	n[2.29 µM]
COc1ccccc1N1CCN(S(=O)(=O)c2c(C)sc3ncn(CC(=O)N(C)c4ccc(Cl)cc4)c(=O)c23)CC1	x	n	x	x
Cc1ccc(NCc2ccccc2OCc2ccccc2F)cc1	n	n	n	n
CCCc1cc(C(=O)Nc2cccc(Cl)c2C)no1	n	u	n	n
c1ccc(-c2ccc(OCCN3CCCC3)cc2)cc1	n	x	x	x
Cc1cccc(CC2C(=O)Nc3ccccc32)c1 (configuration not stated)	x	n	x	x
Cn1nnc(NC(=S)NC(=O)c2cccc3ccccc23)n1	x	n	n	n
O=C(CC1SC(=O)N(c2ccccc2)C1=O)Nc1cccc2ccccc12 (configuration not stated)	n	n	n	17.8µM
CC(C)c1ccccc1NC(=O)COC(=O)c1c2c(nc3ccccc13)CCN(Cc1ccccc1)C2	n	n	n	3.55µM
O=C1C(=O)c2c(C(=O)c3ccccc3)coc2-c2ccccc21	3.15µM	n	n	n
CCc1ccc(CNc2ccc(O)cc2)cc1	3.97µM	n	u	n
O=C(Nc1ccccc1)Nc1n[nH]c2nnc(-c3ccccc3)c(-c3ccccc3)c12	u	n	n	31.6µM
COc1cc(NC(=O)Cn2nnc(-c3ccccc3N)n2)cc(OC)c1	n	n	n	20µM
CC[C@H](NC(=O)[C@H](CCCN=C(N)N)NC(=O)[C@H](Cc1c[nH]c2ccccc12)NC(=O)[C@@H](N)CS)C(=O)N[C@@H](CCCN=C(N)N)C(=O)N[C@@H](Cc1ccc(O)cc1)C(N)=O	n	x	x	x
COc1ccc(NC(=O)Cn2nnc(-c3ccccc3N)n2)cc1OC	n	n	n	n
O=C(NC(=S)Nc1ccc2c(c1)OCCO2)c1ccc(F)cc1Cl	n	79.4µM	n	n
CCCCn1nnc(NC(=S)NC(=O)c2cccs2)n1	u	n	n	n
CCCc1cc(C(=O)Nc2ccccc2SC)no1	n	n	n	39.8µM
CC[C@H](C)[C@H](NC(=O)[C@H](Cc1ccc(O)cc1)NC(=O)[C@H](Cc1cnc[nH]1)NC(=O)[C@H](CCCNC(=N)N)NC(=O)[C@H](CC(C)C)NC(=O)[C@H](C)NC(=O)[C@H](CO)NC(=O)[C@H](Cc1ccc(O)cc1)NC(=O)[C@H](Cc1ccc(O)cc1)NC(=O)[C@H](CCCNC(=N)N)NC(=O)[C@H](C)NC(=O)[C@H](CC(C)C)NC(=O)[C@H](CC(=O)O)NC(=O)[C@H](CCC(=O)O)NC(=O)[C@H](C)NC(=O)[C@@H]1CCCN1C(=O)[C@H](C)NC(=O)[C@H](CC(=O)O)NC(=O)[C@H](CCC(=O)O)NC(=O)CNC(=O)[C@@H]1CCCN1C(=O)[C@H](CC(N)=O)NC(=O)[C@H](CC(=O)O)NC(=O)[C@@H]1CCCN1C(=O)[C@H](CCCCN)NC(=O)[C@H](CO)NC(=O)[C@@H]1CCCN1C(=O)[C@@H](N)Cc1ccc(O)cc1)C(=O)N[C@@H](CC(N)=O)C(=O)N[C@@H](CC(C)C)C(=O)N[C@H](C(=O)N[C@H](C(=O)N[C@@H](CCCNC(=N)N)C(=O)N[C@@H](CCC(N)=O)C(=O)N[C@@H](CCCNC(=N)N)C(=O)N[C@@H](Cc1ccc(O)cc1)C(N)=O)[C@@H](C)O)[C@@H](C)CC	n	x	x	x
CS(=O)(=O)Nc1cccc(C2=NN(S(C)(=O)=O)C(c3ccc4c(c3)OCO4)C2)c1 (configuration not stated)	n	n	n	39.8µM
Cc1ccc(S(=O)(=O)O/N=C2\CCCc3ccccc32)cc1	u	n	n	n
CC(=Nc1ccc(C)cc1C)c1sc2ccccc2c1O	n	n	n	n
CCN(CCCCO)c1nc(C)nc2c1c(C)c(C)n2-c1c(C)cc(C)cc1C	n	x	x	x
CC(C)CCC[C@@H](C)[C@H]1CC[C@H]2[C@@H]3CC=C4CC(O)CC[C@]4(C)[C@H]3CC[C@]12C (some centres not stated)	n	x	x	x
O=C(Nc1nc(-c2ccccn2)cs1)c1ccc(-c2ccccc2F)o1	x	n	n	n
SMILES	Giardia FBPA inh	AmpC inh detg	SARS PLpro yeast	AmpC inh no detg
Cc1c(CC(=O)NCCc2ccccc2F)c(=O)oc2c(C)c3occ(C(C)(C)C)c3cc12	x	n	x	x
CCN(CC)CCCn1c(-c2ccccc2)nc2c(N3CCOCC3)nc(C)nc21	n	x	x	x
Cc1oc2c(c1C(=O)c1ccccc1)C(=O)C(=O)c1ccccc1-2	1.12µM	n	n	n
COc1cccc(CNC(=O)Cn2cc3c(n2)-c2c(oc(C(=O)N4CCCC4)c2C)CC3)c1OC	x	n	x	x
C=CCn1c(NCc2cc(Cl)ccc2O)nc2ccccc21	n	n	n	14.1µM
COc1ccc(Br)cc1CNc1ccc(O)cc1	15.8µM	u	n	28.2µM
CC(C)(C)C(=O)NC(NC(=S)Nc1sc2c(c1C#N)CCCC2)C(Cl)(Cl)Cl (configuration not stated)	x	n	n	1.12µM
CCCc1cc(C(=O)Nc2ccc(C(C)=O)cc2)no1	n	n	n	44.7µM
O=S(=O)(c1ccc(-c2csc(=Nc3ccc(OC(F)(F)Cl)cc3)n2CCCO)cc1)N1CCCC1	x	n	x	x
CCOc1ccccc1CNc1ccc(O)cc1	11.2µM	n	n	n
O=C(N/N=C/c1ccccc1C(=O)O)c1cccc(S(=O)(=O)Nc2cc(Cl)ccc2Cl)c1	n	n	n	12.6µM
CCc1nnc(NC(=O)CN2CCN(C3CCCCC3)CC2)s1	u	n	n	n
Oc1ccc(NCc2ccccc2OCc2ccccc2F)cc1	12.6µM	u	n	n
CCOc1cc(CNc2ccc(O)cc2)ccc1OCc1ccc(Cl)cc1Cl	15.8µM	n	n	u
COc1ccc(O)c(-c2cc(-c3cccc(Br)c3)n[nH]2)c1	n	n	n	2.24µM
Cc1ccc(-n2cccc2/C=C2\C(=N)N3N=C(C(C)C)SC3=NC2=O)cc1	n	u	n	15.8µM
O=C(CC1C(=O)N(c2ccccc2)C(=O)N1Cc1ccc(F)cc1)Nc1cccc(F)c1 (configuration not stated)	x	n	x	x
NCCc1cc(O)c(O)cc1O	5.61µM	x	x	x
COc1ccc(OC)c(C(C)NC(=O)Cn2c(=O)cc(C)c3c(C)nn(-c4ccc(C)cc4)c32)c1 (configuration not stated)	x	n	x	x
CS(=O)(=O)N(Cc1ccco1)CC(O)Cn1cc(C=O)c2ccccc21 (configuration not stated)	n	u	10µM	n
CCOc1ccc(C2C(C(=O)/C=C/c3ccco3)=C(O)C(=O)N2CCN2CCOCC2)cc1OC (configuration not stated)	7.92µM	n	n	n
COc1cccc(NC(=O)CN(C)CC(=O)Nc2ccc3c(c2)OCO3)c1	x	x	n	n
CC1=C(C)/C(=N\OS(=O)(=O)c2ccccc2)C=CC1=O	4.46µM	n	n	n
